Some test systems named below: DAPK2; DAPK3; DDR1; DDR2; DMPK; DYRK1A; DYRK1B; DYRK2; EGFR; EIF2AK1; EPHA1; EPHA2; EPHA3.
What all share (conditions): concentration: 1 μM, replicates: in singlicate; n = 1
For another assay, the system named is T1, DCAMKL1.
T1 construct: gene DCLK1

The subject of a further assay is T2, DCAMKL2.
T2 construct: gene DCLK2

The next assay relates to T3, DCAMKL3.
T3 construct: gene DCLK3

A further assay concerns T4, DLK.
T4 construct: gene MAP3K12

In the next assay the test system is T5, DMPK2.
T5 construct: gene CDC42BPG

The test system of another assay is T6, DRAK1.
T6 construct: gene STK17A

Another assay has as its system T7, DRAK2.
T7 construct: gene STK17B
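Note: KINOMEscan kinase panel screen.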

Regarding `CC(C)(C)c1ccc(C(=O)Nc2cn3cc(-c4cccnc4)ccc3n2)cc1`, the “%Inh” value in the assay on DAPK2 was determined as 13%; with DAPK3, 8%; in the assay on DCAMKL1 it was 45%; with DCAMKL2, 12%; in the assay with DCAMKL3 it was 25%; with DDR1, 24%. The “%Inh” value in the assay with DDR2 was 0%; in the assay with DLK it was 0%; in the assay with DMPK2, 17%; with DMPK, 5%; in the assay with DRAK1 it was 10%; with DRAK2, 5%. The “%Inh” value was found to be 42% with DYRK1A; 65% in the assay with DYRK1B; 51% in the assay with DYRK2; 17% with EGFR; 3% in the assay with EIF2AK1; 12% with EPHA1. The “%Inh” value in the assay on EPHA2 is 12%; in the assay with EPHA3, 9%.
With `COC(=O)c1c(-c2ccccc2)c2cc(OC)ccc2c(=O)n1Cc1ccccc1`, the “%Inh” value is given as 2% in the assay with DAPK2; 6% in the assay with DAPK3; 12% in the assay on DCAMKL1; 7% in the assay with DCAMKL2; 0% in the assay with DCAMKL3; 81% in the assay on DDR1. For the same compound, the “%Inh” value in the assay on DDR2 worked out at 50%; with DLK it was 9%; in the assay with DMPK2, 0%; with DMPK, 0%; with DRAK1, 0%; in the assay on DRAK2, 22%. Moreover, the “%Inh” value in the assay on DYRK1A was 0%; with DYRK1B, 12%; in the assay with DYRK2, 0%; in the assay on EGFR, 0%; with EIF2AK1, 5%; in the assay with EPHA1 it was 0%. In addition, the entries for the “%Inh” value with EPHA2 and in the assay with EPHA3 were 3% and 9%, respectively.
In the case of `NC(=O)c1nnc2ccccc2c1N`, the “%Inh” value in the assay on DAPK2 was 10%; with DAPK3, 6%; in the assay with DCAMKL1, 9%; with DCAMKL2, 30%; in the assay on DCAMKL3 it was 0%; in the assay on DDR1, 0%. In addition, the “%Inh” value with DDR2 is 11%; in the assay on DLK, 18%; in the assay with DMPK2, 0%; in the assay on DMPK, 0%; in the assay on DRAK1, 41%; in the assay on DRAK2, 33%. Further, the “%Inh” value with DYRK1A turned out to be 29%; in the assay with DYRK1B it was 16%; in the assay on DYRK2, 39%; with EGFR, 0%; in the assay on EIF2AK1, 0%; in the assay on EPHA1, 14%. The results for the “%Inh” value in the assay on EPHA2 and with EPHA3 were 10% and 0%, respectively.
As for `Cl.NC(=O)c1cccc(Nc2nccc(Nc3ccc(Oc4cccc(Cl)c4)c(Cl)c3)n2)c1` [GW659008], the “%Inh” value with DAPK2 is given as 0%; with DAPK3, 22%; in the assay on DCAMKL1 it was 0%; in the assay with DCAMKL2 it was 13%; in the assay on DCAMKL3, 0%; in the assay with DDR1 it was 1%. The “%Inh” value was found to be 0% with DDR2; 24% with DLK; 55% in the assay on DMPK2; 0% in the assay with DMPK; 13% in the assay with DRAK1; 0% in the assay with DRAK2. Besides, the “%Inh” value with DYRK1A was found to be 5%; in the assay on DYRK1B it was 4%; in the assay with DYRK2, 13%; in the assay with EGFR, 96.9%; in the assay with EIF2AK1 it was 0%; in the assay on EPHA1, 0%. Moreover, the “%Inh” value in the assay with EPHA2 is listed as 0%; in the assay with EPHA3, 5%.
For the compound `Cc1cc(N2Cc3ccccc3C2)nc(Nc2ccc(S(=O)(=O)N3CCOCC3)cc2)n1.Cl` [GSK1669917], the “%Inh” value in the assay with DAPK2 is 5%; in the assay on DAPK3, 100%; with DCAMKL1 it was 21%; with DCAMKL2 it was 0%; with DCAMKL3 it was 0%; in the assay with DDR1, 0%. Besides, the “%Inh” value in the assay on DDR2 was found to be 9%; with DLK, 2%; in the assay with DMPK2, 1%; with DMPK, 0%; with DRAK1 it was 17%; in the assay with DRAK2, 0%. The “%Inh” value in the assay on DYRK1A stood at 11%; with DYRK1B it was 19%; in the assay with DYRK2 it was 0%; in the assay on EGFR, 23%; with EIF2AK1, 0%; in the assay on EPHA1, 0%. Further, the “%Inh” value is 19% in the assay on EPHA2 and 0% with EPHA3.
As to `C[C@@H]1CCCCN1c1cc(-c2ccc3c(N)n[nH]c3c2)nc(N)n1` [GSK2258759], the “%Inh” value is recorded as 0% in the assay with DAPK2; 19% with DAPK3; 2% in the assay on DCAMKL1; 0% in the assay with DCAMKL2; 0% in the assay on DCAMKL3; 0% in the assay on DDR1. The “%Inh” value with DDR2 is given as 0%; with DLK, 21%; in the assay on DMPK2, 0%; with DMPK, 0%; in the assay with DRAK1, 96%; in the assay with DRAK2, 0%. The “%Inh” value amounted to 0% in the assay with DYRK1A; 0% with DYRK1B; 10% in the assay with DYRK2; 18% with EGFR; 0% with EIF2AK1; 8% with EPHA1. The “%Inh” value with EPHA2 is reported as 0%; in the assay with EPHA3, 7%.
Turning to `Cc1cccc(-c2nc(C)cc(Nc3ccncc3)n2)n1` [GSK257997], the “%Inh” value was 2% in the assay with DAPK2; 14% in the assay on DAPK3; 11% in the assay with DCAMKL1; 3% in the assay on DCAMKL2; 13% in the assay on DCAMKL3; 0% in the assay with DDR1. Besides, the “%Inh” value was 1% in the assay with DDR2; 0% in the assay on DLK; 89% in the assay with DMPK2; 0% with DMPK; 12% in the assay on DRAK1; 0% with DRAK2. Moreover, the “%Inh” value in the assay with DYRK1A is 6%; in the assay on DYRK1B, 13%; in the assay on DYRK2, 14%; in the assay with EGFR, 30%; with EIF2AK1 it was 0%; in the assay on EPHA1 it was 0%. Further, the “%Inh” value was 9% in the assay on EPHA2 and 0% in the assay on EPHA3.
With `O=c1cc(N2CCOCC2)nc2n(Cc3cccc(Cl)c3Cl)ccn12` [GSK2286295], the “%Inh” value with DAPK2 is 7%; in the assay with DAPK3, 15%; in the assay with DCAMKL1, 5%; in the assay with DCAMKL2 it was 0%; with DCAMKL3, 20%; in the assay with DDR1, 0%. Further, the “%Inh” value with DDR2 was determined as 0%; with DLK, 0%; in the assay with DMPK2, 0%; with DMPK, 3%; in the assay with DRAK1, 0%; with DRAK2, 0%. The “%Inh” value with DYRK1A was found to be 14%; with DYRK1B, 30%; in the assay with DYRK2, 21%; with EGFR it was 20%; in the assay on EIF2AK1, 0%; in the assay on EPHA1, 0%. In addition, the “%Inh” value in the assay on EPHA2 is 4%; in the assay on EPHA3, 18%.
In the case of `O=S(=O)(c1ccc(-c2ccnc3[nH]ccc23)cc1)N1CCCC1` [GSK846226], the “%Inh” value in the assay with DAPK2 is reported as 48%; in the assay on DAPK3, 76%; in the assay on DCAMKL1, 23%; in the assay on DCAMKL2, 0%; with DCAMKL3 it was 0%; with DDR1, 0%. The “%Inh” value was found to be 0% in the assay on DDR2; 0% with DLK; 15% in the assay on DMPK2; 3% with DMPK; 73% with DRAK1; 0% in the assay with DRAK2. The “%Inh” value worked out at 21% in the assay on DYRK1A; 11% in the assay on DYRK1B; 35% in the assay on DYRK2; 33% in the assay on EGFR; 0% in the assay on EIF2AK1; 5% in the assay with EPHA1. Moreover, the “%Inh” value in the assay with EPHA2 came to 0%; in the assay with EPHA3, 11%.
Take `Cc1cccc(-c2nc(Nc3ccncc3)c3ccccc3n2)n1` [GW855857]: the “%Inh” value is 7% in the assay with DAPK2; 17% in the assay with DAPK3; 14% in the assay on DCAMKL1; 0% with DCAMKL2; 21% in the assay on DCAMKL3; 30% in the assay with DDR1. Moreover, the “%Inh” value amounted to 45% with DDR2; 0% with DLK; 76% with DMPK2; 2% in the assay on DMPK; 2% with DRAK1; 7% with DRAK2. Also, the “%Inh” value in the assay with DYRK1A is given as 0%; with DYRK1B, 27%; in the assay on DYRK2, 0%; in the assay on EGFR it was 6%; with EIF2AK1, 0%; with EPHA1, 23%. In addition, the “%Inh” value in the assay on EPHA2 is recorded as 18%; in the assay with EPHA3 it was 0%.

The values above are taken from paper PMC5540273 (PLoS ONE, 2017).
